This is a sample that favours compounds with a hit; in the whole collection about 3.8% have one here.
NLRP3 yeast inh – inhibitors of NALP3 inflammasome in yeast | AID 2825 | Yeast reconstituted NLRP3/ASC/caspase-1, beta-gal luminescence, 24 h | inhibition, % at 10 µM | 330,000 compounds, 0.39% hits;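 active = inhibition of 50% or more; inactive = inhibition below 50%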
tim23-1 inh – inhibits growth of tim23-1 mutant yeast | S. cerevisiae tim23-1 growth, BacTiter-Glo luminescence, 24 h | AID 463212 | 330,000 compounds, 1.3% hits | inhibition, % at 20 µM;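 active = growth inhibition of the mutant yeast at or above 50%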;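 also: temperature-sensitive mutant grown at 25 °C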
TIM10 inh – growth inhibitors of TIM10 yeast strain; S. cerevisiae TIM10 strain growth, BacTiter-Glo luminescence, 24 h; inhibition, % at 10 µM; 330,000 compounds, 1.4% hits;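 active = inhibition of 40% or more at the single tested concentration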;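 also: wild-type TIM10 isogenic control strain grown at permissive 25 °C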
Yeast superoxide – lowers age-related superoxide in aged yeast cells. 330,000 compounds, 0.18% hits. S. cerevisiae aged cells, superoxide DHE fluorescence; stronger effect = lower value. superoxide response (% of plate mean), % at 10 µM;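 active = superoxide response under a set limit, about three screen SD below normal, cut at about 65% in these data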;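 also: yeast aged for seven days with compound at 30 °C before DHE staining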
tim10-1 inh – growth inhibitors of tim10-1 mutant yeast | inhibition, % at 20 µM | 330,000 compounds, 2.2% hits | S. cerevisiae tim10-1 ts strain growth, BacTiter-Glo, 24 h;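 active = inhibition of at least 40%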;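 also: mutant grown at 25 °C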
tim23-1 confirm – tim23-1 yeast growth inhibition, confirmed; shares compounds with tim23-1 inh; inhibition, % at 20 µM; 4,400 compounds, 83% hits; S. cerevisiae tim23-1 growth, BacTiter-Glo luminescence, 24 h; AID 463218;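 active = inhibition above about 39% in either of two replicate wells at 20 µM, limit read from the data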;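 also: temperature-sensitive tim23-1 mutant grown at 25 °C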
Large screens that a line does not name were inactive (follow-up assays come after a bar, where shown).

Cc1ccc(-c2csc(NC(=O)c3ccccc3Cl)c2C(=O)O)cc1	tim23-1 inh 64 | tim23-1 confirm inactive
OC[C@@H]1[C@@H](c2ccc(Cl)cc2)C(c2ccc(F)cc2)=NN1c1ccccc1	tim23-1 inh 56.3 (no result: NLRP3 yeast inh) | tim23-1 confirm inactive
O=C(O)c1ccc(N2Cc3ccccc3C2)cc1O	none
OCC[C@H]1C[C@@H](O)[C@H](O)[C@]2(CCCO2)O1	none (no result: Yeast superoxide)
O=C(Nc1ncc2c(n1)-c1ccccc1OC2)c1ccc(F)cc1	none
Cc1ccc(C)c(N2CC(C(=O)Nc3nccs3)CC2=O)c1 (stereo unspecified)	none
CC(Sc1nncs1)C(=O)NC1CCCCC1C (stereo unspecified)	none
O=C(Nc1nc2ccc(S(=O)(=O)N3CCCCC3)cc2s1)C1CCCO1 (stereo unspecified)	tim23-1 inh 53 | tim23-1 confirm 47
C[C@@H]1C=CC(=O)O[C@@H]1c1ccc(C(F)(F)F)cc1	tim23-1 inh 57 (no result: Yeast superoxide) | tim23-1 confirm inactive
Cc1csc2c(N3CCN(C(=S)Nc4ccc(C(F)(F)F)cc4)CC3)ncnc12	tim23-1 inh 55 | tim23-1 confirm 46
Cc1ccc(C(C(=O)NC2CCCCC2)N2CCN(C(=O)c3ccco3)CC2)cc1 (stereo unspecified)	none
O=C(c1ccccc1NS(=O)(=O)c1ccc([N+](=O)[O-])cc1[N+](=O)[O-])N1O[C@@H]2C=C[C@H]1C2	tim23-1 inh 53 (no result: NLRP3 yeast inh) | tim23-1 confirm inactive
O=C(COC(=O)c1cc([N+](=O)[O-])ccc1N1CCOCC1)NCc1ccc(Cl)cc1Cl	tim23-1 inh 51 | tim23-1 confirm 48
Oc1c(C(c2ccc(Cl)cc2)N2CCCC2)cc(Cl)c2cccnc12 (stereo unspecified)	tim23-1 inh 64.3 | tim23-1 confirm 68.3
COCCN(C(=O)CCC(=O)Nc1cc(C)on1)C(C(=O)NC(C)(C)C)c1cccc(OC)c1OC (stereo unspecified)	none
CSc1ncccc1C(=O)NCc1nnc2ccccn12	none
Cc1ccc(-n2c(CNc3cccc(Cl)c3)n[nH]c2=S)cc1	none
O=C(OCC(=O)N1CCc2ccccc21)c1ccc([N+](=O)[O-])o1	tim23-1 inh 70 | tim23-1 confirm 73
Cc1cnc(C(=O)OCC(=O)Nc2ccccc2[N+](=O)[O-])cn1	none
O=C(c1ccc(Oc2ccc([N+](=O)[O-])cc2)cc1)N1CCCCCC1	none
COC(=O)c1ccc(-n2c(C)cc(C(=O)CSc3cccc[n+]3[O-])c2C)cc1	none
Cc1ccc(NC(=O)c2ccc(Cl)c(NC(=O)c3cccs3)c2)cc1	tim23-1 inh 66.3 | tim23-1 confirm 66.2
CC(C)(C)C(=O)O/N=C(\N)c1c(Cl)cccc1Cl	none
CCOc1ccccc1NC(=O)c1c(NC(=O)CCC(=O)O)sc2c1CCCCC2	none (no result: Yeast superoxide)
O=C(Oc1ccccc1/C=C\C(=O)c1cc2ccccc2o1)c1cccc(F)c1	tim23-1 inh 52 | tim23-1 confirm 58
CCCOc1ccc(-c2csc(N)n2)cc1[N+](=O)[O-]	tim23-1 inh 57 | tim23-1 confirm 57
O=C1S/C(=C\c2ccc(N3CCOCC3)o2)C(=O)N1Cc1c(F)cccc1Cl	none
CCn1c(=O)n(CC)c2cc(S(=O)(=O)Nc3cc(C)cc(C)c3C#N)ccc21	none
Cc1cc(C)n(CCC(=O)N/N=C/c2c(O)ccc3ccccc23)n1	tim23-1 inh 54.3 | tim23-1 confirm 51.0
Cc1ccc(C(C(=O)NC2CCCCC2)N(Cc2ccco2)C(=O)Cn2cnc3ccccc32)cc1 (stereo unspecified)	none
O=C(N/N=C/c1coc2ccc(Cl)cc2c1=O)c1ccncc1	tim23-1 inh 66 | tim23-1 confirm 56
C=C1c2cccc(OC)c2O[C@H](C(=O)OCC)[C@@H]1CC(CC)CCCC (stereo partly specified)	tim23-1 inh 51 (no result: NLRP3 yeast inh) | tim23-1 confirm inactive
COc1ccccc1C(=O)Oc1ccc2ccc(=O)oc2c1	tim23-1 inh 69 | tim23-1 confirm 52
Cc1nc(-c2ccccc2)sc1C(N)=O	tim23-1 inh 95.9 | tim23-1 confirm inactive
Cc1cc([N+](=O)[O-])ccc1NC(=S)NC(=O)Cc1ccccc1	tim23-1 inh 50.1 | tim23-1 confirm inactive
C[C@]12CC[C@H](OC(=O)CCC(=O)O)CC1=CCC1C2CC[C@@]2(C)C1CC[C@@H]2N (stereo partly specified)	none
OC[C@@H]1[C@@H](c2ccccc2)C(c2ccc(F)cc2)=NN1c1ccccc1	tim23-1 inh 56.4 (no result: NLRP3 yeast inh) | tim23-1 confirm 45.4
Cc1ccc2cc(C=O)c(Cl)nc2c1	tim23-1 inh 50 | tim23-1 confirm 48
O=C(c1ccc2ccccc2n1)N1CCN(S(=O)(=O)c2ccc(Cl)cc2)CC1	tim23-1 inh 50 | tim23-1 confirm inactive
O=C(N/N=C/c1cc(Cl)cc(Cl)c1O)c1ccncc1	tim23-1 inh 54 | tim23-1 confirm 62
CCOc1ccccc1NC(=O)COC(=O)C1CC1	none
NC(=O)c1ccccc1NC(=O)CSc1nc2c(c(=O)[nH]1)CCCC2	none
C=CCOc1ccc(C2NC(=O)c3ccccc3O2)cc1 (stereo unspecified)	none
Cc1nc(SCc2ccc(F)cc2)n[nH]1	none
Nc1ccc(/C=C/C(=O)c2cccs2)cc1	tim23-1 inh 56 | tim23-1 confirm 80
O=C(/C=C/c1ccc2c(c1)OCO2)c1ccccn1	tim23-1 inh 56 | tim23-1 confirm 44
CC(=O)Oc1ccc(/C=N/NC(=O)CCSc2ccccc2)cc1	none
O=C1c2cccc3cccc(c23)C(=O)N1c1nccs1	none
CC(C)CCN(C(=O)Cc1ccc(Cl)c(Cl)c1)c1c(N)n(Cc2ccccc2)c(=O)[nH]c1=O	none
O=S(=O)(NCc1csc(-c2ccccc2)n1)c1ccc(Cl)s1	tim23-1 inh 53.1 | tim23-1 confirm 44.9
NC(N)=N/N=C/c1ccc(OCc2ccccc2Cl)cc1	tim23-1 inh 59 | tim23-1 confirm 44
C=CCN(C(=O)CCC(=O)Nc1cc(C)on1)C(C(=O)NC(C)(C)CC)c1cccc(OC)c1OC (stereo unspecified)	none
O=C(COc1ccc2c3c(c(=O)oc2c1)CCC3)N[C@@H](Cc1ccccc1)C(=O)O	none
O=C(OCC(=O)N1CCCc2ccccc21)c1ccc(Br)o1	none
CCC(=O)NC(Nc1ccccn1)(C(=O)OC)C(F)(F)F (stereo unspecified)	none
COC(=O)n1c(=S)oc2cc(Cl)ccc21	tim23-1 inh 77.6 | tim23-1 confirm 78.8
CCCCC[C@H]1CN(Cc2ccccc2)C(=O)[C@@H]1CC(=O)NCc1ccccc1	none
COc1ccccc1OCC(=O)N/N=C/c1c(O)ccc2ccccc12	tim23-1 inh 59.1 | tim23-1 confirm 55.1
CCCc1cc(C(=O)Cc2ccc(F)cc2)c(O)cc1O	none
Cc1ccc(C)c(/C=N/NC(=S)NCCc2ccccc2)c1	none
Cc1c(C(=O)NCc2ccoc2)oc2ccc3c(c12)C(=O)CC(C)(C)O3	tim23-1 inh 52 | tim23-1 confirm 53
O=C(Nc1ccc2c(c1)CCCN2C(=O)c1ccco1)c1cc([N+](=O)[O-])ccc1Cl	none
O=c1oc(-c2ccc([N+](=O)[O-])cc2)nc2ccc(O)cc12	tim23-1 inh 51.6 | tim23-1 confirm 64.8
COc1cccc(C(=O)C(C#N)=C(SC)SC)c1	tim23-1 inh 60.0 | tim23-1 confirm 76.8
Cc1cccc(N=Nc2ccc(O)c3ncccc23)c1	tim23-1 inh 60.0 | tim23-1 confirm 55.5
